Assay results from PubChem BioAssay AID1159580 (chemical genetic matrix, 2015).
Values joined by “and” are separate entries in the source; they are usually repeats but may differ in a detail not shown here. Equal values may be shown once. The campaign covered roughly 5,500 compounds. About 2,000 (36%) were called active. About 18% were inconclusive and are not listed. Rule as the data show it: active = normalized growth mostly below about 0.91 (no sharp cut-off); inconclusive = no clear call, values can overlap the other calls; inactive = mostly above about 0.92. This is one part of the list.

Experiment: chemical genetic growth profiling, strain panel (AID 1159580);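 also: tested at 20 µM; growth read once vehicle control cultures reached saturation at 30 °C; 1 = growth at the plate median or of vehicle wells; lower values mean less growth of the strain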
Details: S. cerevisiae deletion strains, growth OD

Measured: normalized growth

O=c1[nH]c(=O)n(C2C[C@@H](O)[C@@H](CO)O2)cc1F (stereo partly drawn)
inactive: locus YAL013W, strain DEP1, stronger effect = lower value 1.04 | locus YAL021C, strain ccr4, stronger effect = lower value 1.01 | locus YAL026C, strain drs2, stronger effect = lower value 0.996 | locus YAL030W, strain snc1, stronger effect = lower value 0.992 | locus YBL061C, strain skt5, stronger effect = lower value 0.987 | locus YBR009C, strain hhf1, stronger effect = lower value 1 | locus YBR021W, strain FUR4, stronger effect = lower value 1 | locus YBR023C, strain chs3, stronger effect = lower value 1 | locus YBR171W, strain sec66, stronger effect = lower value 0.993 | locus YBR229C, strain ROT2, stronger effect = lower value 1 | locus YBR231C, strain swc5, stronger effect = lower value 1 | locus YBR279W, strain paf1, stronger effect = lower value 1.01 | locus YCL011C, strain gbp2, stronger effect = lower value 1.01 | locus YCL016C, strain dcc1, stronger effect = lower value 0.994 | locus YCL029C, strain bik1, stronger effect = lower value 1.01 | locus YCL061C, strain MRC1, stronger effect = lower value 0.996 | locus YCL069W, strain vba3, stronger effect = lower value 0.987 | locus YCR088W, strain abp1, stronger effect = lower value 0.986 | locus YDL005C, strain med2, stronger effect = lower value 0.992 | locus YDL035C, strain GPR1, stronger effect = lower value 0.99 | locus YDL040C, strain nat1, stronger effect = lower value 1.01 | locus YDL074C, strain BRE1, stronger effect = lower value 1.04 | locus YDL101C, strain DUN1, stronger effect = lower value 1.03 | locus YDL185W, strain tfp1, stronger effect = lower value 1.01 | locus YDL192W, strain arf1, stronger effect = lower value 1.02 | locus YDR001C, strain nth1, stronger effect = lower value 0.979 | locus YDR069C, strain doa4, stronger effect = lower value 0.998 | locus YDR101C, strain arx1, stronger effect = lower value 1.01 | locus YDR137W, strain rgp1, stronger effect = lower value 0.989 | locus YDR159W, strain sac3, stronger effect = lower value 0.992 | locus YDR162C, strain NBP2, stronger effect = lower value 0.993 | locus YDR195W, strain ref2 0.984 | locus YDR297W, strain sur2, stronger effect = lower value 0.998 | locus YDR318W, strain mcm21, stronger effect = lower value 1.01 | locus YDR334W, strain swr1, stronger effect = lower value 0.97 | locus YDR335W, strain msn5, stronger effect = lower value 1.01 | locus YDR388W, stronger effect = lower value 1.01 | locus YDR392W, strain spt3, stronger effect = lower value 0.994 | locus YDR502C, strain sam2, stronger effect = lower value 1.01 | locus YEL003W, strain gim4, stronger effect = lower value 0.989 | locus YEL037C, strain rad23, stronger effect = lower value 0.993 | locus YEL061C, strain CIN8 (second series), stronger effect = lower value 0.981 | locus YEL061C, strain CIN8, stronger effect = lower value 1.01 | locus YER015W, strain faa2, stronger effect = lower value 0.998 | locus YER016W, strain bim1, stronger effect = lower value 1.01 | locus YER110C, stronger effect = lower value 1.02 | locus YER111C, strain swi4, stronger effect = lower value 0.996 | locus YER155C, strain BEM2 (second series), stronger effect = lower value 1.01 | locus YER155C, strain BEM2, stronger effect = lower value 1.01 | locus YER167W, strain BCK2, stronger effect = lower value 1 | locus YFR010W, strain ubp6, stronger effect = lower value 1.01 | locus YGL078C, strain dbp3, stronger effect = lower value 1 | locus YGL086W, strain mad1, stronger effect = lower value 1.01 | locus YGL167C, strain pmr1, stronger effect = lower value 0.996 | locus YGL173C, strain kem1, stronger effect = lower value 1.01 | locus YGL227W, strain vid30, stronger effect = lower value 0.979 | locus YGL240W, strain doc1, stronger effect = lower value 0.972 | locus YGL248W, strain PDE1, stronger effect = lower value 1.03 | locus YGL253W, strain hxk2, stronger effect = lower value 1 | locus YGR078C, strain PAC10, stronger effect = lower value 1.03 | locus YGR135W, strain pre9, stronger effect = lower value 1.01 | locus YGR252W, strain gcn5, stronger effect = lower value 1.01 | locus YHR013C, strain ard1, stronger effect = lower value 1.01 | locus YHR027C, strain rpn1, stronger effect = lower value 0.98 | locus YHR030C, strain SLT2, stronger effect = lower value 1 and 0.982 | locus YHR079C, strain IRE1 (second series), stronger effect = lower value 1.02 | locus YHR079C, strain IRE1, stronger effect = lower value 0.965 | locus YHR094C, strain hxt1, stronger effect = lower value 1.02 | locus YHR129C, strain ARP1, stronger effect = lower value 1.01 | locus YHR142W, strain chs7, stronger effect = lower value 0.985 | locus YHR200W, strain rpn10, stronger effect = lower value 1.01 | locus YIL066C, strain RNR3, stronger effect = lower value 0.988 | locus YIL073C, strain SPO22, stronger effect = lower value 1.04 | locus YIL125W, strain kgd1, stronger effect = lower value 1.02 | locus YIR030C, strain dcg1, stronger effect = lower value 1.01 | locus YJL092W, strain hpr5, stronger effect = lower value 0.971 | locus YJL095W, strain BCK1 (second series), stronger effect = lower value 1.01 | locus YJL095W, strain BCK1, stronger effect = lower value 1.06 and 0.975 | locus YJL115W, strain asf1, stronger effect = lower value 0.982 | locus YJL129C, strain trk1, stronger effect = lower value 0.963 | locus YJL134W, strain LCB3, stronger effect = lower value 1.01 | locus YJL154C, strain vps35, stronger effect = lower value 0.993 | locus YJL164C, strain tpk1, stronger effect = lower value 1 | locus YJL166W, strain qcr8, stronger effect = lower value 1.01 | locus YJL168C, strain set2, stronger effect = lower value 1.01 | locus YJL187C, strain SWE1 (second series), stronger effect = lower value 1.05 | locus YJL187C, strain SWE1, stronger effect = lower value 0.994 | locus YJR043C, strain POL32, stronger effect = lower value 0.975
